Experimental data from publication PMC7819943, “Rice protein-binding microarrays: a tool to detect cis-acting elements near promoter regions in rice”.
The full ranking holds about 39,000 sequences; the median of “fluorescence intensity (a.u.)” is about 4,300, and the highest 2% start at about 39,000. The sample as a whole holds a higher share of the highest values than the screen did.

The sequences below were run against T1, OsSMF1 (Oryza sativa, UniProt Q6ZLB0 1-436) (assay: protein-binding microarray (RPBM); PBS, 2% BSA, 51.3 ng/ul salmon testes DNA, 50 uM zinc acetate, 200 nM TF, 25 C, 1 h; high values mean tight binding). Conditions: protein: recombinant; tags: N-terminal polyhistidine and DsRed monomer fusion (pET32a); chain copies: 2; label: CyDye5-dUTP incorporated in the synthesized complementary strand; 3' TTTTT single-stranded linker to array surface; dsDNA, one strand shown.
T1 sequence: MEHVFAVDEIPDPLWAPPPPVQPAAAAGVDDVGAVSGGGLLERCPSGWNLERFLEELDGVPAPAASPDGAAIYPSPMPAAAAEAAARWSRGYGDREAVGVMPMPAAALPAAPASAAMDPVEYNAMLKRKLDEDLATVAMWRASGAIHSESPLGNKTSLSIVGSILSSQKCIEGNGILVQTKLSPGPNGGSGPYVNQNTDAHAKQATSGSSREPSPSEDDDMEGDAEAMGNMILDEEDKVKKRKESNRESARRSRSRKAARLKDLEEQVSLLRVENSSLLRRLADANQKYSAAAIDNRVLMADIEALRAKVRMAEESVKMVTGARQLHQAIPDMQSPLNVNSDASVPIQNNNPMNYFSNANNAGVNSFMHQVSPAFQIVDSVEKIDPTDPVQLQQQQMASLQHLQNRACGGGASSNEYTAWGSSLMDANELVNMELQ
In short: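 Transcription factors were each fused at the N-terminus to a polyhistidine tag plus DsRed and expressed in E. coli BL21-CodonPlus before Ni–NTA purification. Binding to a double-stranded custom Agilent array was carried out with 200 nM protein at 25 °C for 1 h in PBS, 2% BSA, salmon testes DNA and 50 µM zinc acetate. The binding signal is per-feature fluorescence intensity, in arbitrary units, on an Axon 4000B scanner.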

| Sequence | binding signal |
| --- | --- |
| GCTCATAGAGCTACACACTGATGACAAGACATAAGGGAAGCGGAGTCACCTAGTGCAG | 4350 fluorescence intensity (a.u.) |
| AAAGGGCAGGCACATCGCTTTCGGGCCCTGTCACGTACCCCGGAGTCACCTAGTGCAG | 3920 fluorescence intensity (a.u.) |
| TCGGCCGTCGGATCGCGCGCGAAACGCTGTGATGTGCTGGCGGAGTCACCTAGTGCAG | 4480 fluorescence intensity (a.u.) |
| ACGTTCCACTCGCGCGCCTCCACGTCAGCACCCACTGTGGCGGAGTCACCTAGTGCAG | 42300 fluorescence intensity (a.u.) |
| ACACATGCTTCAAGTGGCTAAGAGGGCATCCTCCCTTTTACGGAGTCACCTAGTGCAG | 16000 fluorescence intensity (a.u.) |
| TTTGAAACCCCTCCTCCTCCTCCTTCCCCAACACACAATCCGGAGTCACCTAGTGCAG | 3250 fluorescence intensity (a.u.) |
| GCAGCCACGACGCCCGCCAATGCTGCCGCCGCCATCGATGCGGAGTCACCTAGTGCAG | 5300 fluorescence intensity (a.u.) |
| TGAGATATATATTTCGTATGTATATAGAGAAATAAAGAAACGGAGTCACCTAGTGCAG | 57100 fluorescence intensity (a.u.) |
| CTAATATGGATAGATTGAAACATCAAGGACTAAACTGAGCCGGAGTCACCTAGTGCAG | 3460 fluorescence intensity (a.u.) |
| ATACTAATAGTATAGTAAGCAACTATTGTATGAATTGGCTCGGAGTCACCTAGTGCAG | 3740 fluorescence intensity (a.u.) |
| GGATAAGCACCGACGATTTGGTGGTAGATCTATATGGGTACGGAGTCACCTAGTGCAG | 48000 fluorescence intensity (a.u.) |
| TTTATTACACAACGCAACTGGCCAGACTTTAGCGGGTCATCGGAGTCACCTAGTGCAG | 46000 fluorescence intensity (a.u.) |
| AGAAGACGATCTCCTGAGACAAATTGCCAAAATTAAAGAACGGAGTCACCTAGTGCAG | 4830 fluorescence intensity (a.u.) |
| GGTGGCGGCGCGGGCCGGGCGGCGGCGGCGGCGGCGGCTCCGGAGTCACCTAGTGCAG | 40400 fluorescence intensity (a.u.) |
| CCCTTCCTTCCTTCCTTTGCATCATCATCATCAACCCAATCGGAGTCACCTAGTGCAG | 4440 fluorescence intensity (a.u.) |
| ATAGCCCAACTCGAATCAATCCACGTCTCCACCGTTCATCCGGAGTCACCTAGTGCAG | 3360 fluorescence intensity (a.u.) |
| CGCCTCCGTGGACCCGGTCCACGGGGAGATTACACCTTCACGGAGTCACCTAGTGCAG | 57600 fluorescence intensity (a.u.) |
| TCCCTCCCTCCGCCGCGCCACGCCCACCCACGCATCCATCCGGAGTCACCTAGTGCAG | 4110 fluorescence intensity (a.u.) |
| ATTTGTAAACAATGTTACTATCACTTTATCAGATGAAGAACGGAGTCACCTAGTGCAG | 34600 fluorescence intensity (a.u.) |
| AGATTAGGTTGCTGTAGCCATGACTGTGAGTTGTGACTAGCGGAGTCACCTAGTGCAG | 4030 fluorescence intensity (a.u.) |
| CCGAATCCGGCCACCCCGCCGCCTCCACGCGCATCACCGCCGGAGTCACCTAGTGCAG | 3220 fluorescence intensity (a.u.) |

| Sequence | binding signal |
| --- | --- |
| GCCCCGCGGCTTCCGGCTGCCGTCGCCGCGAGCCCCGTGGCGGAGTCACCTAGTGCAG | 5050 fluorescence intensity (a.u.) |
| GGCTAGCCAGCGACCGACCGGCGGCCACCGTGGCGGGATTCGGAGTCACCTAGTGCAG | 4850 fluorescence intensity (a.u.) |
| ACCCAAAGCCACCCGCAACAACCGACGACGACGACGACCGCGGAGTCACCTAGTGCAG | 24100 fluorescence intensity (a.u.) |
| ACAGGGTTGCCAAGCTCTTACTCAACCTAAACCACCAGAACGGAGTCACCTAGTGCAG | 3200 fluorescence intensity (a.u.) |
| TAAGGCAAAAGCCAAAATTCAAATATAGTTAAAATTAAAGCGGAGTCACCTAGTGCAG | 7150 fluorescence intensity (a.u.) |
| GAGTTGAGTTTAGACTTTCTAGAGTGGTATATGTATGTTTCGGAGTCACCTAGTGCAG | 40900 fluorescence intensity (a.u.) |
| TTTATGATAACTTTGAGTCATATCATTTTGGTAAGTCCTACGGAGTCACCTAGTGCAG | 3140 fluorescence intensity (a.u.) |
| GCCGCCGCTCCCTCCCAATGACCCGCCGGATCTCCTAGTGCGGAGTCACCTAGTGCAG | 3160 fluorescence intensity (a.u.) |
| AATCATTTTATTTGACTAATACACGTCAGGATTGAATGAGCGGAGTCACCTAGTGCAG | 4880 fluorescence intensity (a.u.) |
| CAGGGCAGCGGCAGGTGGGGAGGAGGCCGGCGGGTCGGCGCGGAGTCACCTAGTGCAG | 3470 fluorescence intensity (a.u.) |
| TAAGTGGACCTATAGGTGCACACGTGGGGAGAGGGGCGTGCGGAGTCACCTAGTGCAG | 5690 fluorescence intensity (a.u.) |
| CAGTTCCCAGCTGGACCTCCGACCTCCTACCTCCTCACCTCGGAGTCACCTAGTGCAG | 3340 fluorescence intensity (a.u.) |
| TCATACTGCCATCATACCATCCTACAATAGACAAATTTAACGGAGTCACCTAGTGCAG | 54300 fluorescence intensity (a.u.) |
| TGTATGTCGGGTTGTCGATGATCAAGCCAGTGACACGCTTCGGAGTCACCTAGTGCAG | 4000 fluorescence intensity (a.u.) |
| CGCCGCCGCCGTCGCTGCCGCCGCCGCCGCCGCCTAGGGTCGGAGTCACCTAGTGCAG | 29300 fluorescence intensity (a.u.) |
| ATTCTAATGACACCTAAGTGCCACGTCAACGCCACGTGGACGGAGTCACCTAGTGCAG | 45100 fluorescence intensity (a.u.) |
| CGCCTTCGTCCCATCTCGACCGTCCACGTGTGGCCCATCCCGGAGTCACCTAGTGCAG | 8200 fluorescence intensity (a.u.) |
| ATCATCTAGTTAAGACTGTTTGTATGCAACTATGCATGTACGGAGTCACCTAGTGCAG | 31400 fluorescence intensity (a.u.) |
| ATTAAGCACTACGTCAGATATGATTGGCCATCATTGCATTCGGAGTCACCTAGTGCAG | 3150 fluorescence intensity (a.u.) |
| CCGCGCCGTCCCTCCTGACGCGGCGTCTCGCCGCCGCCGCCGGAGTCACCTAGTGCAG | 3780 fluorescence intensity (a.u.) |
| ACCATATGACTTATATATCTGTCGTCAGCTCATTTCTATGCGGAGTCACCTAGTGCAG | 7290 fluorescence intensity (a.u.) |
